Source: PubChem BioAssay
Most compounds without a hit are left out; they make up all but 7.2% or so of the library.
NIH3T3 tox – cytotoxic compounds in NIH 3T3 cells. NIH 3T3 viability, CellTiter-Glo ATP luminescence, 48-72 h. Potency, µM (doses to about 96.7 µM), for the others: at the highest dose activity change, negative = cytotoxicity, actives largely listed as inhibitors. 94,000 tested, 4.3% active; also: % is scaled to controls: 0 for no effect and ±100 for the full control effect; nearly all actives have a fitted effect of over 55% in size
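First NIH 3T3 cells are plated at 400 cells/well; next compound is pinned in; then plates incubate 48 or 72 hr at 37 °C; finally CellTiter-Glo is added and luminescence read after 10 min.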
SNCA viab count – reduces viability of HEK-293 SNCA reporter cells; Potency, µM (series often up to 57.1 µM), for the others: top-dose activity change, negative = cytotoxicity, usual class: cytotoxic; 150,000 tested, 0.12% active; HEK-293-SNCA-luc viability, GF-AFC fluorescence, 24 h;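 also: 0% = DMSO-treated cells and -100% = medium-only wells without cells; nearly all actives have a fitted effect of over 30% in size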
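HEK-293-SNCA-luc cells (1500/well) plated 24 h, then exposed 24 h to a dilution series; GF-AFC added 30 min at 37C, fluorescence 405/540 nm; normalised to medium-only and DMSO wells, Hill fit.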
HEK293 tox – cytotoxic compounds in HEK 293 cells | HEK 293 viability, ATP luminescence (CellTiter-Glo), 48-72 h | Potency, µM (highest dose often 115 µM), without a hit: at the top dose activity change, negative = cytotoxicity, actives largely listed as inhibitors | 94,000 tested, 6.6% active | AID 1345083; also: % is scaled to controls: 0 for no effect and ±100 for the full control effect; nearly all actives have a fitted effect of over 60% in size
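Read-out: CellTiter-Glo ATP luminescence. Cells: HEK 293, 250 cells/well. Exposure: 48 or 72 hr, 37 degree Celsius.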
SNCA expr inh – inhibitors of alpha-synuclein (SNCA) gene expression; Potency, µM (top dose mostly 57.2 µM), for the others: top-dose activity change, negative = inhibition, hits mostly inhibitors; HEK-293 SNCA-luciferase knock-in, luminescence, 24 h; 140,000 tested, 0.17% active; AID 1671194;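 also: plate controls were DMSO cells for no effect and cell-free wells for full effect; nearly all actives have a fitted effect of over 45% in size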
NPR1 antag – antagonists of human natriuretic peptide receptor Npr1; P16066; HEK293 hNpr1 GloSensor cGMP, ANP-stimulated luminescence; Potency, µM (top dose mostly 46.3 µM), for inactives: top-dose activity change, negative = inhibition, most hits filed as inhibitors; 76,000 tested, 1.6% active; calls by dose curve; also: % is scaled to controls: 0 for no effect and ±100 for the full control effect; nearly all actives have a fitted effect of over 60% in size
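Compound pre-incubated 30 min at room temperature on GloSensor-loaded HEK293 cells stably carrying hNpr1 and the pGS-40F cGMP biosensor. Stimulation uses hNppA at 0.1 nM final; luminescence is taken at baseline and 20 min post-agonist.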
Luciferase inh – inhibitors of firefly (Photinus pyralis) luciferase. P08659. purified P. pyralis luciferase, luminescence, biochemical. Potency, µM (series often up to 115 µM), hits mostly inhibitors. 76,000 tested, 2.5% active; also: % is scaled to controls: 0 for no effect and ±100 for the full control effect; nearly all actives have a fitted effect of over 65% in size
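Purified P. pyralis luciferase (10nM final) in 50mM Tris acetate pH 7.5, 10mM Mg acetate, 0.01% Tween-20, 0.05% BSA with 10uM D-luciferin and 10uM ATP. Compounds titrated qHTS. Luminescence imaged on CCD.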
Npr1 antag conf – confirmation of human Npr1 natriuretic peptide receptor antagonists; shares compounds with NPR1 antag; HEK293 hNpr1 cGMP GloSensor luminescence, ANP-stimulated; Potency, µM (doses to about 57.6 µM), for the others: top-dose activity change, negative = inhibition, hits mostly inhibitors; 1,400 tested, 76% active; AID 1347044; calls by dose curve; also: nearly all actives have a fitted effect of over 70% in size
Npr2 selectivity – selectivity test of Npr1 antagonists against human Npr2; shares compounds with NPR1 antag; HEK293 hNpr2 GloSensor cGMP luminescence, CNP-stimulated; Potency, µM (titrated, usually from 57.6 µM), for inactives: at the highest dose activity change, negative = inhibition, most hits filed as inhibitors; 1,400 tested, 67% active; AID 1347046; calls by dose curve; also: nearly all actives have a fitted effect of over 70% in size
Target sequence (P20594 whole entry, looked up): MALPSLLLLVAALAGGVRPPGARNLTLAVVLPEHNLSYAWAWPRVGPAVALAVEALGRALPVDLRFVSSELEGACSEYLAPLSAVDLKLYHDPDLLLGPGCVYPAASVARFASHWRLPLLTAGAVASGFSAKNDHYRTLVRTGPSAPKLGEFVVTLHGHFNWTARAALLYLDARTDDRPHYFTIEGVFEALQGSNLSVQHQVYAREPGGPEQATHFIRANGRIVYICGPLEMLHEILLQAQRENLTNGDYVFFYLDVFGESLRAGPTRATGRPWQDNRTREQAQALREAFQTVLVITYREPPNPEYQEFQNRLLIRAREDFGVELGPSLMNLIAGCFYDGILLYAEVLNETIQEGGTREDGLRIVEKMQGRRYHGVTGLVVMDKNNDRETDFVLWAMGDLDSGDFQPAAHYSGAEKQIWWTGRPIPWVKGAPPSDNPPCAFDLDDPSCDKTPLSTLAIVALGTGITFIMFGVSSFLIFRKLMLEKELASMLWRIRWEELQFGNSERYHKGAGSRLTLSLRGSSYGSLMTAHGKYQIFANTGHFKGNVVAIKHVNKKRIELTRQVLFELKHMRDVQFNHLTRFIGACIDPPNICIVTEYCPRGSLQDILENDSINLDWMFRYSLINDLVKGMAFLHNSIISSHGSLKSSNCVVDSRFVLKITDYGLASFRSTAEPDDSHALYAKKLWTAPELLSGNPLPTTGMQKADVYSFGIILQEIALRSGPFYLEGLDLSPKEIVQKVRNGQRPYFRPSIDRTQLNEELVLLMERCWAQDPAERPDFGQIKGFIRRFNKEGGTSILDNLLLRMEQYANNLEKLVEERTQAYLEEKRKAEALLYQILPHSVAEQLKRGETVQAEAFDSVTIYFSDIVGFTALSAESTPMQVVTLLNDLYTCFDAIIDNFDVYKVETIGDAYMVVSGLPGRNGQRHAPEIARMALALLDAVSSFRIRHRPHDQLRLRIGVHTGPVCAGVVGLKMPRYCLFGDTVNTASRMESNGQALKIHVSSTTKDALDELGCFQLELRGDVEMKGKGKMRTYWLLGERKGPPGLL
FLuc inh counter – FLuc enzyme inhibition, Npr1 counter-screen. shares compounds with NPR1 antag. purified FLuc enzyme, luminescence, Km substrate. Potency, µM (titrated, usually from 57.6 µM), for inactives: top-dose activity change, negative = inhibition, usual class: inhibitors. 1,400 tested, 0.7% active; also: series mostly up to about 58 µM; 0% is about no effect
GloSensor ctrl – reduces cGMP signal in GloSensor control cells. 1,400 tested, 69% active. shares compounds with NPR1 antag. HEK293 GloSensor cGMP, SNP-stimulated, luminescence. AID 1347051. Potency, µM (series often up to 57.6 µM), without a hit: at the highest dose activity change, negative = inhibition, actives largely listed as inhibitors; calls by dose curve; also: % is scaled to controls: 0 for no effect and ±100 for the full control effect; nearly all actives have a fitted effect of over 70% in size
* hit, by the source's call; i = inactive; ? = inconclusive; . = no result given; ! = not confirmed by another sample; [ ] = another dose, or the depositor's remark. Unless noted, calls follow the shape of the dose curve; as a rule, active = well fitted curve in the direction sought with a large enough effect; inconclusive = small, poorly fitted or top-dose-only effect, or another doubt; inactive = no such curve, though single readings can be large; an effect the other way counts as inactive or inconclusive. Potency is read from the fitted curve at half-maximal effect.

SMILES	NIH3T3 tox	SNCA viab count	HEK293 tox	SNCA expr inh	NPR1 antag	Luciferase inh	Npr1 antag conf	Npr2 selectivity	FLuc inh counter	GloSensor ctrl
O=C(c1ccc(F)cc1Cl)N1CCC(Cc2nc(-c3ccccc3)no2)CC1	?	-12%	?	-22%	5.6µM*	i	5.4µM*	5.4µM*	-1%	4.3µM*
CN1C[C@@H](NC(=O)Nc2ccc(Cl)cc2)C[C@H]1c1nc(-c2ccc(F)cc2)no1	?	?	32µM*	-1%[87.6 µM]	32µM*	i	13µM*	20µM*	1%[86.2 µM]	13µM*
Cc1ccc(C(=O)N2CCN(C(=O)c3nnn4c3COC(c3ccc(Cl)cc3)C4)CC2)cc1F (configuration not stated)	-12%	-1%	-16%	9%	-1%	i	.	.	.	.
NC(=O)Cc1c[nH]c2ncc(-c3ccccc3C(F)(F)F)cc12	-28%[138 µM]	-10%[87.6 µM]	?	-11%[87.6 µM]	?	i	31µM*	?	-3%[86.2 µM]	35µM*
O=C(C1CCC1)N1CCC(n2cc(-c3nc(-c4ccccc4)no3)nn2)CC1	?	11%	?	57%	?	i	24µM*	24µM*	-12%	22µM*
CC1=NS(=O)(=O)N(C)C=C1C(=O)OCc1nc(-c2ccccc2)oc1C	?	4%	?	-25%	10µM*	i	12µM*	14µM*	5%	11µM*
COCCN1CCC2(CCC1=O)CCN(C(=O)Nc1c(C)cccc1C)CC2	-3%	-1%	4%	3%	-1%	i	.	.	.	.
O=C(Cc1c[nH]c2ncc(-c3ccccc3C(F)(F)F)cc12)NCc1cccnc1	?	-9%[87.6 µM]	?	-10%[87.6 µM]	7.9µM*	i	16µM*	20µM*	-2%[86.2 µM]	16µM*
CCCNC(=O)N1CCC(Cc2noc(C3CC3)n2)C1 (configuration not stated)	-7%	-3%	-7%	-17%	.	.	.	.	.	.
CN(Cc1ccccc1)C(=O)c1ccc2c(c1)NC(C)(COc1cccnc1)CO2 (configuration not stated)	-29%[138 µM]	-4%[87.6 µM]	?	?	32µM*	i	31µM*	31µM*	3%[86.2 µM]	22µM*
COc1ccc(C(=O)N2CCCN(c3cc(-c4ccccc4)[nH]n3)CC2)c(OC)c1	-19%	-4%	40µM*	?	?	i	24µM*	?	2%	24µM*
CCCCCC(=O)N1C[C@@H](C(=O)OCC)[C@@H]2Oc3c(C)cccc3[C@@H]21	?	.	-31%	.	.	.	.	.	.	.
Cn1nc(CN2CCOCC2)c2c1CCN(S(=O)(=O)c1cccc3cccnc13)C2	-13%	-1%	-3%	16%	.	.	.	.	.	.
CCOC(=O)[C@@H]1[C@@H](OC)C(=O)N(C)C12CCN(C(=O)C1CCC1)CC2	?	.	-8%	.	.	.	.	.	.	.
COc1ccc(CN2CC3(CCN(C(=O)Nc4ccc(OC)c(OC)c4)CC3)C2=O)cc1	-23%	-2%	?	-14%	-24%	i	.	.	.	.
O=C(COc1ccc(F)cc1)N1CCC(Oc2ccc(-c3noc(C4CC4)n3)cc2)C1 (configuration not stated)	?	-21%	?	5%	11µM*	i	?	?	-2%	31µM*
COc1ccc(-c2ccnc(-c3nnc(C)n3Cc3ccccc3)c2)cc1OC	?	-16%[87.6 µM]	?	32%[87.6 µM]	1%[70.6 µM]	i	.	.	.	.
CN(C)C(=O)c1ccc(CC2CCN(C(=O)CC3CCCCC3)CC2)cc1	?	-15%	35µM*	-27%	11µM*	i	15µM*	19µM*	3%	15µM*
COc1ccc(NC2CN(C(=O)OC(C)(C)C)C2)cc1	-6%[138 µM]	-10%[87.6 µM]	-8%[172 µM]	33%[87.6 µM]	.	.	.	.	.	.
CCCc1cc(C(=O)N(C)CCOc2ccccc2CC)n(C)n1	40µM*	-22%	?	-25%	7.1µM*	i	7.7µM*	11µM*	0%	7.7µM*
CCCc1cc(CN(C)c2nc(CCN)nc3sc(C)c(C)c23)[nH]n1	?	-9%	35µM*	-11%	-24%	i	-25%	?	6%	2%
COc1ccccc1-c1ccc(CN2CCCC(c3nc4ccc(C)cc4c(=O)[nH]3)C2)cc1 (configuration not stated)	28µM*!	-28%	18µM*	-36%	?	i	?	?	2%	?
Cc1ccc(CN2CC(Oc3ccc(-c4noc(-c5cccnc5)n4)cc3)C2)o1	?	9%	?	119%	13µM*	i	19µM*	24µM*	?	22µM*
COc1ccc(C(=O)N2CCC3(CC2)N=C(c2ccc(Br)cc2)NO3)cc1	-23%	-4%	?	?	10µM*	i	12µM*	14µM*	1%	9.7µM*
COc1ccc(CN2CCn3c(nn(-c4ccc(C(F)(F)F)cc4)c3=O)C2)cc1	-22%	1%	-19%	-9%	.	.	.	.	.	.
N#Cc1ccc([S+](=O)([O-])N2CCC3(CC2)OCCN(CC2CCOCC2)C3=O)cc1	?	4%[87.6 µM]	-20%[172 µM]	-19%[87.6 µM]	-23%[70.6 µM]	i	.	.	.	.
Cc1ncsc1C(=O)N1CCNc2cnc(Nc3cccc(F)c3)nc2C1	?	-8%[87.6 µM]	?	13%[87.6 µM]	14µM*	i	13µM*	18µM*	-1%[86.2 µM]	11µM*
O=C([C@@H]1CNC[C@H](C(=O)N2CCN(c3nccs3)CC2)C1)N1CCCC1	-6%	-3%	-17%	-16%	-2%	i	.	.	.	.
O=C(NCc1cccnc1)[C@@H]1C[C@@H](O)CN1C1CCN(C(=O)c2cccs2)CC1	-4%	5%	2%	25%	-10%	i	.	.	.	.
